High-throughput results from PubChem BioAssay.
Peg3 prom inh: inhibitors of Peg3 promoter | HeLa PEG-Prom luciferase reporter, luminescence, overnight | inhibition, % at 20 µM | 360,000 tested, 1.7% active;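 active = inhibition of at least 50% at 20 µM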
HIF-2a block: inhibitors of HIF-2a; 786-0 RCC cells HIF-2a reporter, luciferase luminescence, overnight; inhibition, % at 18.8 µM; 360,000 tested, 0.72% active;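 active = inhibition of the luminescence signal of 40% or more relative to plate controls, in a single-dose primary screen at 18.75 µM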
KKLEB tox: reduces viability of KKLEB cystic fibrosis airway cells. KKLEB CF airway cells viability, ATPlite luminescence, overnight; hits give low values; cells stimulated with P. aeruginosa culture filtrate. activity change (cytotoxicity), % at 5 µM. 360,000 tested, 0.36% active;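 active = corrected activity change at or below -50% at 5 µM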
MITF TRPM1 inh: inhibitors of MITF-driven TRPM1 promoter in melanoma cells; inhibition, % at 12.5 µM; AID 488899; 330,000 tested, 0.83% active; SK-MEL-5 TRPM1 promoter luciferase, 24 h;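 active = mean inhibition across replicates of 60% or more, whatever share of single replicates reaches that level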
Shn3 3UTR inh: Schnurri-3 reporter inhibition in Clone20 osteoblasts; Clone20 osteoblast Shn3 3'UTR firefly luciferase, 24 h; inhibition, % at 12.5 µM; 360,000 tested, 0.52% active; AID 588674;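 active = mean inhibition of at least 75% with every replicate also reaching 75%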;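 note: 0% = median of neutral control wells and 100% = pilot-screen positive control compound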
CF NFkB inh: blocks PAF-induced NF-kB reporter in cystic fibrosis cells. inhibition, % at 5 µM. 360,000 tested, 0.86% active. KKLEB NF-kB-GFP reporter, GFP fluorescence overnight;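 active = at least 50% inhibition at 5 µM, scaled per plate between neutral and stimulator controls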;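 note: PAF is a Pseudomonas aeruginosa culture filtrate used as stimulus; plate controls were PAF-stimulated DMSO wells for no effect and unstimulated DMSO wells for full effect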
CF NFkB inh conf: CF NF-kB inhibition confirmation, single concentration | AID 602472 | inhibition, % at 5 µM | shares compounds with CF NFkB inh | KKLEB CF airway cells, PAF-induced NF-kB-GFP fluorescence, overnight | 1,300 tested, 64% active; in the data active = inhibition above about 40%;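 note: stimulus PAF is a Pseudomonas aeruginosa filtrate and not platelet activating factor; plate controls were DMSO wells with stimulus for no effect and unstimulated DMSO wells for full effect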
Active calls of the source: *; x = no result given. Rows were chosen to be rich in hits. Some 2.8% of all compounds tested hit in one or more screens of this group.

SMILES	Peg3 prom inh	HIF-2a block	KKLEB tox	MITF TRPM1 inh	Shn3 3UTR inh	CF NFkB inh	CF NFkB inh conf
CCc1ccc(OCC(=O)O/N=C(\N)c2ccccn2)cc1	-345	-258	-24	x	x	19	x
COC(=O)C1=C(C)NC2=C(C(=O)CCC2)C1c1ccc(-c2ccsc2C(=O)OC)o1 (stereo not drawn)	-8	9	-11	-2	-1	-4	x
O=C(OCC(=O)N1CCCC1=O)c1nc(Cl)c(Cl)c(Cl)c1Cl	82*	8	0	53	-4	60*	-20
COc1cccc(NC(=O)Nc2nnc(-c3ccccc3SCc3ccccc3)s2)c1	4	-4	-15	14	4	6	x
COc1ccc(C2=Nn3c(nnc3-c3ccncc3)SC2)cc1	5	11	-33	-15	-9	72*	76*
CNc1ccc2ncc(-c3cccc(C(=O)N(C)C)c3)n2n1	23	9	-11	x	13	86*	98*
O=C(Nc1cccc(-n2cnnn2)c1)c1ccc(OC(F)(F)F)cc1	-24	-18	-18	-7	33	10	x
CCN(CC)c1ccc(-c2sc(Nc3ccccc3)n[n+]2-c2ccc(F)cc2)cc1	-18	-7	14	15	-4	-36	x
Cc1ccc(NC(=O)/C=C/c2ccco2)nc1	-132	-151	-38	5	-6	65*	73*
C/C=C/COC(=O)c1[nH]c2c(c1C)C(=O)CC(c1ccco1)C2 (stereo not drawn)	-6	15	-32	x	73	62*	85*
Cc1c(C(=O)OCC(C)C)[nH]c2c1C(=O)CC(c1ccco1)C2 (stereo not drawn)	-41	-61	-24	7	64	51*	53*
CC[C@@H](C(=O)[C@@H](C)[C@@H](O)[C@H](C)[C@@H]1O[C@@H]([C@@H](CC)C(=O)O)CC[C@@H]1C)[C@H]1O[C@]2(C=C[C@@H](O)[C@]3(CC[C@@](C)([C@H]4CC[C@](O)(CC)[C@H](C)O4)O3)O2)[C@H](C)C[C@@H]1C	101*	-35	4	78*	82	69*	105*
O=C(CN1C(=O)CCC1=O)Nc1nc(-c2nc3ccccc3s2)cs1	-251	-260	0	-87	-50	71*	92*
CCN(CC(=O)Nc1ccc(OC)cc1)C(=O)c1cc(-c2cccs2)nn1-c1ccccc1	50	10	-11	10	17	54*	51*
CC1CN(CCc2ccccc2)c2nc3c(c(=O)n(CC(N)=O)c(=O)n3C)n2C1 (stereo not drawn)	4	7	7	-6	-6	-7	x
O=C1Nc2ccccc2-n2nnnc2C1N1CCN(CCN2CCOCC2)CC1 (stereo not drawn)	x	12	x	x	x	x	x
CNc1ccc(/C=C(\C#N)c2ccccn2)cc1[N+](=O)[O-]	-187	-328	-10	-78	-40	-18	x
CCOC(=O)c1c(C)cc2c(CO)n[nH]c(=O)c2c1C	27	10	-14	x	14	51*	48*
FC(F)(F)c1nnc2c(Sc3ccccc3)nc3ccccc3n12	3	-60	11	59	-23	79*	84*
CC(C)NS(=O)(=O)c1ccc(CCC(=O)Nc2cc(Cl)ccc2Oc2ccccc2)cc1	29	25	-4	11	83	6	x
Cn1cc([N+](=O)[O-])c(C(=O)Nc2ccc(C3CCCCC3)cc2)n1	-35	-124	-24	5	-26	52*	-175
COc1ccccc1CO/N=C/NC(=O)c1c(OC)ccnc1Oc1ccc(F)cc1	12	24	-2	4	9	-20	x
Cc1c(C(=O)OC2CCCC2)[nH]c2c1C(=O)CC(c1ccco1)C2 (stereo not drawn)	-26	-47	-31	25	90*	50*	82*
CCO[C@@H]1OC(C(=O)NCc2ccccc2)=C[C@H](c2csc3ccccc23)[C@H]1CCCO	26	19	-15	-1	-12	32	x
CCCOc1ccccc1/C=C1/C(=O)ON=C1C	23	22	3	49	20	-23	x
SMILES	Peg3 prom inh	HIF-2a block	KKLEB tox	MITF TRPM1 inh	Shn3 3UTR inh	CF NFkB inh	CF NFkB inh conf
CCOc1ccc(CCN2C(=S)N([C@@H](Cc3ccc(O)cc3)CN3CCC[C@@H]3CN3C(=S)NC[C@@H]3CC(C)C)C[C@@H]2Cc2ccc(O)cc2)cc1	101*	-48	-16	x	17	55*	-15
O=C(NCC(c1ccc(F)cc1)N1CCOCC1)c1ccc([N+](=O)[O-])o1 (stereo not drawn)	18	9	-1	42	-2	64*	26
CC(=O)c1ccc(-c2cnc3c(NC=O)cc(-c4ccc(N5CCN(C)CC5)cc4)cn23)cc1	-101	-73	-18	x	-37	-8	x
O=C(CCN1C(=O)C2CCCCC2C1=O)N1CCN(S(=O)(=O)c2c(F)cccc2F)CC1 (stereo not drawn)	-5	4	3	0	-9	14	x
CCCCc1ccc(NC(=O)CSc2nc(=O)n(CCCN3CCOCC3)c3c2CCC3)cc1	-7	3	13	12	-81	-5	x
CCn1c(=O)cc(SCC(=O)N2CCN(c3ccccc3F)CC2)c2ccccc21	-17	-31	12	-1	-10	-54	x
O=C1C=C(NC2=CC3OC(c4ccccc4)OCC3OC2=O)CCC1 (stereo not drawn)	44	25	-11	65*	20	71*	47*
O=C1OC(c2ccccc2)(c2cc(Br)ccc2O)c2ccccc21 (stereo not drawn)	104*	32	-20	-8	-8	75*	49*
CC1(C)CC1C(=O)Nc1ccc([N+](=O)[O-])cc1Br (stereo not drawn)	-14	-13	-4	-19	9	9	x
CC1(C)O[C@@H]2C[C@H]3[C@@H]4C[C@H](F)C5=CC(=O)C=C[C@]5(C)[C@@]4(F)[C@@H](O)C[C@]3(C)[C@]2(C(=O)CO)O1	-8	21	25	-17	8	73*	25
Oc1cc2c(cc1C(c1ccc(Cl)c(Cl)c1)N1CCCC1)OCO2 (stereo not drawn)	31	29	-48	6	24	64*	44*
OCCCNc1ncnc2scc(-c3ccc(Cl)cc3)c12	23	24	-11	2	32	63*	81*
NC(=O)c1ccc(NC(=O)COC(=O)C2CC(=O)N(Cc3ccccc3)C2)cc1 (stereo not drawn)	16	1	-8	-2	-3	8	x
Cn1nccc1C(=O)Nc1cc(Cl)ccc1Cl	-6	14	12	x	21	70*	38
CCOC(=O)N1C(=O)NC(=O)C1c1ccc(OC)cc1 (stereo not drawn)	-5	11	-8	0	-6	-12	x
COc1ccc(CNCc2cc(Cl)ccc2O)cc1	-54	-12	-3	-9	3	-11	x
COc1ccc2[nH]c3c(c2c1)CCNC3=O	0	-20	-6	19	12	52*	83*
O=C(CCN1C(=O)/C(=C/c2ccc3c(c2)OCO3)SC1=S)Nc1cccc(C(=O)O)c1	4	14	-6	-3	8	15	x
Cn1nc(C(=O)OCC(=O)Nc2ccccc2[N+](=O)[O-])c2ccccc2c1=O	9	8	6	5	-14	4	x
COCCN1C(=O)COc2ccccc2C1C(=O)Nc1c(C)cccc1C (stereo not drawn)	x	4	x	x	x	x	x
